Results on 1 compound are retold here after PubChem BioAssay (EPA / NIEHS).

For orientation: AC50 means the concentration at which the activity in the assay is half-maximal.

A short description of assay [1]: CCTE_Shafer_MEA_dev_burst_duration_mean: CCTE's Neural Network Formation Assay for Mean Burst Duration, Shafer Lab (AID 2284045). Put shortly:
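Primary rat cortical neurons on PEI-coated 16-electrode MEA wells, exposed from plating through day 12 with compound renewed at DIV 5 and 9; spontaneous activity recorded days 5, 7, 9, 12. Well-mean burst duration collapsed as trapezoidal AUC, fitted for loss versus DMSO.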

The nature of assay [2]: CCTE_Shafer_MEA_dev_interburst_interval_mean: CCTE's Neural Network Formation Assay for Mean Interburst Interval, Shafer Lab (AID 2284046).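 Also: curve fitted for decrease in interburst interval relative to DMSO.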 A digest of the protocol: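 Developing rat cortical networks on 48-well MEAs receive compound from the day of plating. Burst intervals from each active electrode are averaged per well, and AUC over the recording days is fitted in the negative direction against DMSO.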

A short description of assay [3]: CCTE_Shafer_MEA_dev_inter_network_spike_interval_mean: CCTE's Neural Network Formation Assay for Mean Inter-network Spike Interval, Shafer Lab (AID 2284047). A digest of the protocol:
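Rat cortical cultures, 1.5 x 10^5 cells/well on 48-well MEA plates; continuous exposure days 0–12, medium and compound refreshed DIV 5, 9. Mean time between consecutive network-spike peaks; AUC across DIV 5/7/9/12; DMSO baseline, negative fitting direction.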

The nature of assay [4]: CCTE_Shafer_MEA_dev_network_spike_number: CCTE's Neural Network Formation Assay for Number of Network Spikes, Shafer Lab (AID 2284048).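 Also: synchronized bursts across electrodes counted on days 5 7 9 12 and integrated as AUC; fit as a loss of signal meaning fewer network spikes than DMSO.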 A digest of the protocol: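 Primary rat cortical neurons were seeded at 1.5 x 10^5 cells/well on PEI-coated 16-electrode MEA wells with laminin, exposed from plating day 0, compound renewed at DIV 5 and 9. Network spikes were recorded on days 5, 7, 9, 12 and summarized as trapezoidal AUC versus DMSO.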

The nature of assay [5]: CCTE_Shafer_MEA_dev_spike_duration_mean: CCTE's Neural Network Formation Assay for Mean Spike Duration, Shafer Lab (AID 2284051).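 Also: potency for a decrease in mean network spike duration versus DMSO.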 Put shortly: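 Readout is the average length of network spikes, clustered firing across electrodes, summed over DIV 5, 7, 9 and 12 as area under the curve. Neurons from rat cortex developed networks on MEA plates under continuous 12-day exposure.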

Assay [6] can be described thus: CCTE_Shafer_MEA_dev_network_spike_duration_std: CCTE's Neural Network Formation Assay for Standard Deviation of Network Spike Duration, Shafer Lab (AID 2284052).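 Also: hits are decreases in network spike duration SD versus DMSO vehicle.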 A digest of the protocol:
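Read-out is the trapezoidal area-under-the-curve across recordings made on days 5, 7, 9 and 12, fitted in the negative direction against DMSO baseline. Neurons were primary rat cortical cells treated from day 0, with treatment renewed at each feed.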

Assay [7] in a line: CCTE_Shafer_MEA_dev_per_network_spike_spike_number_mean: CCTE's Neural Network Formation Assay for Mean Number of Spikes in a Network Spike, Shafer Lab (AID 2284053).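 Also: fitted as decrease in spikes per network spike relative to DMSO.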 Put shortly: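 Continuous twelve-day exposure of developing rat cortical networks grown over 16 microelectrodes per well; spontaneous firing is captured at four time points, and the per-network-spike spike number is integrated over development by trapezoidal AUC.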

A short description of assay [8]: CCTE_Shafer_MEA_dev_per_network_spike_spike_percent: CCTE's Neural Network Formation Assay for Percent of Spikes in a Network Spike, Shafer Lab (AID 2284054). Put shortly: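 Primary rat cortical neurons on 16-electrode MEA wells (PEI-coated, laminin at plating), exposed from day 0 with renewal at DIV 5 and 9; spikes within 0.05 s of network-spike peaks over total spikes, AUC across days 5, 7, 9, 12.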

Assay [9] in a line: CCTE_Shafer_MEA_acute_AB: CCTE's Alamar Blue Assay for Cytotoxicity in the Neural Acute Assay, Shafer Lab (AID 2284069; active = hit-call score of the fitted dose curve at least 0.9, where 1 is the maximum;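 also: active compounds lower the viability signal compared with DMSO wells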). A digest of the protocol: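 Metabolic activity in chemically exposed rat cortical neurons (MEA cultures, day 13/15 post-plating) measured via CellTiter Blue resazurin reduction, 544/590 nm fluorescence; fitted relative to DMSO, with signal loss indicating reduced viability.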

The nature of assay [10]: CCTE_Shafer_MEA_acute_LDH: CCTE's Lactate Dehydrogenase Assay for Cytotoxicity in the Neural Acute Assay, Shafer Lab (AID 2284086; active = hit-call score of the fitted dose curve at least 0.9, where 1 is the maximum;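 also: active means LDH release rises above DMSO vehicle level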). Put shortly:
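Rat cortical neurons cultured on microelectrode arrays; baseline 40-min recording, compound added, second 40-min recording; medium then sampled for released LDH (colorimetric kit, 490 nm). DMSO = negative control.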

Assay [11] in a line: CCTE_Shafer_MEA_dev_mutual_information_norm: CCTE's Neural Network Formation Assay for Mutual Information Normalization, Shafer Lab (AID 2284091).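 Also: mutual information between electrodes summarised as area under curve across four recording days; potency is for a decrease in mutual information relative to DMSO.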 A digest of the protocol: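 Rat cortical cultures, 48-well MEA, continuous exposure DIV 0–12 with full media/compound change DIV 5 and 9. Readout: inter-electrode mutual information, AxIS adaptive spike detection; AUC across DIV 5/7/9/12 recordings; DMSO baseline, negative fitting direction.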

The nature of assay [12]: CCTE_Shafer_MEA_dev_correlation_coefficient_mean: CCTE's Neural Network Formation Assay for Mean Correlation Coefficient, Shafer Lab (AID 2284093).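 Also: well mean pairwise spike train correlation integrated as AUC over recording days 5 to 12; potency fitted for loss of correlation relative to DMSO vehicle wells.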 Put shortly: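 Read-out: well-mean correlation coefficient of spike trains between electrode pairs, collapsed over four recording days as trapezoidal area-under-the-curve. Developing rat cortical neuron networks grown on MEAs received test chemical continuously from plating.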

Assay [13] in a line: CCTE_Mundy_HCI_Cortical_Synap_Neur_Matur_NeuriteSpotCountPerNeuriteLength: CCTE's Synaptogenesis and Neurite Maturation Assay in rat cortical cells for Neurite Spot Count per Neurite Length, Mundy Lab (AID 2284210). A digest of the protocol:
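Rat primary cortical cultures, glia arrested with AraC at DIV 5, were dosed with media change at DIV 7 and fixed at DIV 12. Synaptophysin puncta per MAP2-labelled neurite length were quantified by high-content imaging versus DMSO.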

Assay [14] can be described thus: CCTE_Mundy_HCI_Cortical_NOG_NeuriteCount: CCTE's Neurite Outgrowth Assay in rat cortical cells for Neurite Count, Mundy Lab (AID 2284212).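 Also: cells fixed about two days after chemical exposure began.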 A digest of the protocol:
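Neurite number per cell from high-content imaging of betaIII-tubulin immunostaining, with Hoechst nuclear counterstain.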

The nature of assay [15]: CCTE_Mundy_HCI_Cortical_NOG_NeuriteLength: CCTE's Neurite Outgrowth Assay in rat cortical cells for Neurite Length, Mundy Lab (AID 2284213). Put shortly:
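Neurite length was read by high-content imaging of βIII-tubulin-labelled neurites in rat primary cortical cultures. Activity was fitted relative to DMSO.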

Assay [16] can be described thus: CCTE_Mundy_HCI_Cortical_Synap_Neur_Matur_NeuriteSpotCountPerNeuron: CCTE's Synaptogenesis and Neurite Maturation Assay in rat cortical cells for Neurite Spot Count per Neuron Count, Mundy Lab (AID 2284215). A digest of the protocol:
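Read-out: neurite-associated synaptophysin puncta per neuron, imaged by high-content analysis after MAP2, synaptophysin and Hoechst staining. Rat primary cortical cultures, dosed DIV 7 through DIV 12; DMSO served as baseline.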

Assay [17] in a line: CCTE_Mundy_HCI_Cortical_Synap_Neur_Matur_SynapseCount: CCTE's Synaptogenesis and Neurite Maturation Assay in rat cortical cells for Synapse Count, Mundy Lab (AID 2284218). A digest of the protocol:
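Primary rat cortical culture; AraC DIV 5 to arrest glia; compound + media change DIV 7; terminated DIV 12. PFA/Hoechst fix, anti-MAP2 + anti-synaptophysin immunostain; HCI synapse count/neuron; DMSO = baseline.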

Assay [18] in a line: CCTE_Mundy_HCI_Cortical_Synap_Neur_Matur_NeuriteCount: CCTE's Synaptogenesis and Neurite Maturation Assay in rat cortical cells for Neurite Count, Mundy Lab (AID 2284222). A digest of the protocol: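 Chemical exposure runs DIV 7–12 in rat cortical cultures, glia suppressed by AraC at DIV 5; measurement is at DIV 12. Imaging-derived neurite counts are fitted against DMSO baseline.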

Assay [19] can be described thus: CCTE_Mundy_HCI_Cortical_Synap_Neur_Matur_CellBodySpotCount: CCTE's Synaptogenesis and Neurite Maturation Assay in rat cortical cells for Cell Body Spot Count, Mundy Lab (AID 2284223). A digest of the protocol:
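Read-out: cell body-associated synaptophysin puncta per neuron, imaged after MAP2, synaptophysin and Hoechst staining. Rat cortical cells, AraC DIV 5, chemical dosing DIV 7, fixation DIV 12. Activity fitted in positive direction relative to DMSO baseline.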

A short description of assay [20]: CCTE_Mundy_HCI_hNP1_Casp3_7: CCTE's Caspase-Glo 3/7 Assay in human neuroprogenitor cells for Apoptosis, Mundy Lab (AID 2284240). A digest of the protocol:
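Neuroepithelial-lineage stem cells from WA09 embryonic cells were treated with chemicals after 40–44 h of culture. Twenty-four hours later, caspase-3/7 activation was detected luminescently after a 30 min room-temperature reagent step, with DMSO as baseline.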

Assay [21] in a line: CCTE_Mundy_HCI_hNP1_CellTiter: CCTE's Cell Titer-Glo 2 Assay in human neuroprogenitor cells for Viability, Mundy Lab (AID 2284241; active = hit-call score of the fitted dose curve at least 0.9, where 1 is the maximum;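 also: a hit is a drop in ATP luminescence versus DMSO meaning reduced viability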). A digest of the protocol:
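Measures ATP content in human neural progenitors derived from WA09 embryonic cells. Read-out at 26.5 hours after dosing, with DMSO serving as the negative control and baseline.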

Assay [22] can be described thus: CCTE_Mundy_HCI_iCellGluta_NOG_NeuronCount: CCTE's Neurite Outgrowth Assay in iCellGluta cells for Neuron Count, Mundy Lab (AID 2284340; active = hit-call score of the fitted dose curve at least 0.9, where 1 is the maximum;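 also: cells fixed about 48 h after compound addition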). Put shortly:
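Neuron count read by automated high-content imaging of Hoechst 33342 and betaIII-tubulin/Alexa Fluor-488 labelling in human iPSC glutamatergic neurons. Activity fitted relative to DMSO.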

Assay [23] in a line: CCTE_Mundy_HCI_iCellGluta_NOG_NeuriteCount: CCTE's Neurite Outgrowth Assay in iCellGluta cells for Neurite Count, Mundy Lab (AID 2284342; active = hit-call score of the fitted dose curve at least 0.9, where 1 is the maximum;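 also: chemical exposure about 48 hours starting 2 hours after plating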).

Each structure is given as a SMILES string. Inconclusive results are not listed. Calls of active or inactive are those of the source. The calls were made as follows, unless noted: active = hit-call score of the fitted dose curve at least 0.9, where 1 is the maximum; inactive = score below 0.9.

On to `CC1(C)[C@H](C=C(Cl)Cl)[C@@H]1C(=O)O[C@@H](C#N)c1cccc(Oc2ccccc2)c1`, for which the result in assay [1], in assay [2], in [3], in assay [9], in assay [10] and in assay [13] was inactive. In addition, the result in [14], in assay [15], in assay [16], in [17], in assay [18] and in assay [19] was inactive. Moreover, the result in assay [20], in assay [22] and in assay [23] was inactive. The AC50 in [4] was 4.81 µM (active); in assay [5] it was 4.92 µM (active); in [6], 4.6 µM (active); in assay [7], 5.97 µM (active); in [8], 15 µM (active); in assay [11], 2.25 µM (active). The AC50 in assay [12] was 4.79 µM (active); in assay [21] it was 26 µM (active).
